# The supplement of paper PMC7156485
# ± gives the standard deviation of the averaged measurements.
# Test system: HCC1569
# Experiment: cell number relative to DMSO (% of DMSO); higher = more cells (less growth inhibition / toxicity)
# Settings: concentration: 10 µM; 24 h
# Outline: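 In 384-well plates holding 800 HCC1569 or TDF cells per well in RPMI with 10% FBS, compounds were tested at 10 µM for 24 h at 37 °C in triplicate. Fixation used 3.7% formaldehyde. Staining used a rabbit anti-H1.0 antibody with an AlexaFluor 647 secondary, plus DAPI. Each value, H1.0 nuclear intensity or cell number, is a median of replicates shown as percent of the plate control, and HCC1569 values were smoothed for positional effects.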
# 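Note: TDF denotes transformed human dermal fibroblasts of mesenchymal origin.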
row,SMILES,cell number
1,CCCCCC=CCC=CC=CC=CCC(=O)CCCC(=O)O [5-Ketoeicosatetraenoic acid],99.9
2,O=C1CN(N=Cc2ccc(-c3ccc([N+](=O)[O-])cc3)o2)C(=O)[N-]1.[Na+] [Dantrolene sodium],100
3,Cc1ccc(S(=O)(=O)N2c3ccccc3Oc3ccccc32)cc1 [10-[(4-methylphenyl)sulfonyl]-10H-phenoxazine],53.5
4,CC(N)=NCCCC[C@H](N)C(=O)O.Cl [L-N6-(1-Iminoethyl)lysine hydrochloride],103
5,COc1cc(C2CC(=O)c3c(O)cc(O)cc3O2)ccc1O (stereo not given) [Homoeriodictyol],97.9
6,"CCN(CC)CCOC(=O)c1cc(Cl)c(N)cc1OC.Cl [SDZ-205,557 hydrochloride]",105
7,"CCCCCC=CCC=CCC=CCCCCCCC(=O)O [8(Z), 11(Z), 14(Z)-Eicosatrienoic Acid]",97.9
8,CN1C(C(=O)Nc2ccccn2)=C(O)c2ccccc2S1(=O)=O [Piroxicam],102 ± 2.1
9,NC(=O)c1noc([C@H](CCCC2CCCCC2)CC(=O)NO)n1,73.8
10,CCCCCC(O)C=CC=CCC=CCCCCC(=O)O (stereo not given),103
11,CC(N)=NCc1cccc(CN)c1.Cl.Cl [1400W dihydrochloride],101
12,CC1=NN(c2ccc(C(=O)O)cc2)C(=O)/C1=C\c1ccc(-c2cc(C)c(C)cc2[N+](=O)[O-])o1,89.5
13,CCCCCC=CCC=CCC=CC=CC(O)CCCC(=O)O (racemic),101
14,O=C(O)CN(CCOCCOCCN(CC(=O)O)CC(=O)O)CC(=O)O,99.4
15,O=C(OC1CC2CC3CC(C1)N2CC3=O)c1c[nH]c2ccccc12 (stereo not given) [Dolasetron],99.1
16,CC1(C)CCC2=C(O1)c1ccccc1C(=O)C2=O [beta-Lapachone],59.7 ± 36
17,COc1ccnc(CS(=O)c2nc3cc(OC(F)F)ccc3[n-]2)c1OC.O.[Na+] (stereo not given),104
18,C=CCc1ccccc1OCC(O)CNC(C)C.Cl (stereo not given) [Alprenolol.HCl],102
19,Nc1nc2ccc(Cl)cc2c2nc(-c3ccco3)nn12,99.2
20,CN1CCN(CCCN2c3ccccc3Sc3ccc(C(F)(F)F)cc32)CC1.Cl.Cl [Trifluoperazine dihydrochloride],87.3

row,SMILES,cell number
1,COc1cc2ncnc(Nc3ccc(NC(=O)c4ccccc4)cc3)c2cc1OC [Aurora Kinase Inhibitor II],77.8
2,N#Cc1c(N(CC(=O)[O-])CC(=O)[O-])sc(C(=O)[O-])c1CC(=O)[O-].[Sr+2].[Sr+2],100
3,COc1ccc(C=C2c3ccccc3C(=O)c3ccccc32)cc1O [10-(3-hydroxy-4-methoxybenzylidene)-9(10H)-anthracenone],62.7
4,COc1ccc2c(c1)c(CC(=O)Nc1ccc(NC(C)=O)cc1)c(C)n2C(=O)c1ccc(Cl)cc1 [N-(4-acetamidophenyl)indomethacinamide],78.7
5,CCCCCC(O)C=CC1C(=O)C=CC1CC=CCCCC(=O)O (stereo not given) [Prostaglandin J2],99.8
6,O=C1Nc2ccccc2C1=Cc1c(Cl)[nH]c2ccccc12 [Cdk1 Inhibitor],56.6
7,COc1cc2c(c(OC)c1OC)-c1ccc(OC)c(=O)cc1C(NC=O)CC2 (stereo not given) [N-Formyl-Deacetylcolchicine],98.9
8,CCCCCCCCCCCCCCCC(O)C(N)CO (racemic) [DL-erythro-Dihydrosphingosine],102
9,COC(=O)c1ccc2c(c1)NC(=O)C2=C(Nc1ccc(N(C)C(=O)CN2CCN(C)CC2)cc1)c1ccccc1 [Vargatef],95.2
10,Cc1nnc(SCC2=C(C(=O)[O-])N3C(=O)C(NC(=O)Cn4cnnn4)C3SC2)s1.[Na+] (stereo not given) [Cefazolin sodium],101
11,COc1ccc(C2Sc3ccccc3N(CCN(C)C)C(=O)C2OC(C)=O)cc1.Cl (stereo not given) [Diltiazem hydrochloride],101
12,CCOC(=O)c1ncn2c1CN(C)C(=O)c1cc(F)ccc1-2 [Flumazenil],104 ± 7.3
13,CN1C2CCC1CC(OC(=O)c1c[nH]c3ccccc13)C2 (stereo not given) [Tropisetron],102
14,CCCCCC(=O)C=CC=CCC=CCC=CCCCC(=O)O [15-Ketoeicosatetraenoic acid],99.5
15,CC(C)n1c(C=CC(O)CC(O)CC(=O)O)c(-c2ccc(F)cc2)c2ccccc21 (stereo not given) [Fluvastatin],96.3
16,CCCCCC=CCC=CCC=CCC=CCCCC(=O)OC(CO)COC(=O)CCCCCCCCCCCCCCCCC (stereo not given) [1-Stearoyl-2-arachidonoyl-glycerol],100
17,COc1c2ccoc2cc2oc(C)cc(=O)c12 [Visnagin],103
18,O=S(=O)(O)C1CCNCC1 [Piperidine-4-sulphonic acid],92.6
19,Cn1cnc2c(NCc3ccccc3)nc(NCCO)nc21 [Olomoucine],100
20,CCCCCC(O)C=CC1OC(=O)CC(O)C1CC=CCCCC(=O)O (stereo not given) [11-Dehydro-thromboxane B2],100
